Data: ChEMBL document CHEMBL3433997, “St. Jude Leishmania screening dataset” (2016)

Columns and labels:
Type in all cases: functional
[1] = target: Solute carrier family 2, facilitated glucose transporter member 1 (Homo sapiens) (UniProt P11166); experiment: ST_JUDE_LEISH: Cytotoxicity at 2uM final concentration against transgenic Leishmania Mexicana promastigotes LmGLUT1 that are glucose transport deficient and complemented with the human glucose transporter GLUT1. Activity is measured by DNA content using SYBR green in vitro
[2] = target: Hexose transporter 1 (Plasmodium falciparum) (UniProt O97467); experiment: ST_JUDE_LEISH: Cytotoxicity at 2uM final concentration against transgenic Leishmania Mexicana promastigotes LmPfHT that are glucose transport deficient and complemented with the Plasmodium falciparum hexose transporter. Activity is measured by DNA content using SYBR green in vitro
[3] = target: Glucose transporter (Leishmania mexicana) (UniProt O61059); experiment: ST_JUDE_LEISH: Cytotoxicity at 2uM final concentration against transgenic Leishmania Mexicana promastigotes LmGT2 that are glucose transport deficient and complemented with the L. Mexicana glucose transporter 2. Activity is measured by DNA content using SYBR green in vitro

Chain of Solute carrier family 2, facilitated glucose transporter member 1 (Homo sapiens) (P11166 whole entry): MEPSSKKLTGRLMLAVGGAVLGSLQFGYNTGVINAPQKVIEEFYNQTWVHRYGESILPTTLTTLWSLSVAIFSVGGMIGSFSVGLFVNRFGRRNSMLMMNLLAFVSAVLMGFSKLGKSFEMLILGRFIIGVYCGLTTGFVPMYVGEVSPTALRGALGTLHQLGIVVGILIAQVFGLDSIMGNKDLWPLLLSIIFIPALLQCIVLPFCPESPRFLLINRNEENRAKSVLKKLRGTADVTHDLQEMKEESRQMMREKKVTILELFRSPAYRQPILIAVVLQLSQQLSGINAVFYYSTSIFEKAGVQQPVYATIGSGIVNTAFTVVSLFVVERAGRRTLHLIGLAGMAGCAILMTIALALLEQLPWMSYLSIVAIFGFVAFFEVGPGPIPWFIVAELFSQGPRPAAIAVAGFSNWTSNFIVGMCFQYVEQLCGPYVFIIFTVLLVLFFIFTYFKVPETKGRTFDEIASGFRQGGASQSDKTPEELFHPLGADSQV

Row | SMILES | inhibition [1] | inhibition [2] | inhibition [3]
1 | Cc1cccc2c1NC(=O)/C2=N/NC(=S)N(C)C | 1.53% | 4.53% | 2.09%
2 | Cc1cccc2nc(-c3ccc(-c4ccc(CNCc5ccc(CN)cc5)cc4)cc3)[nH]c12 | 7.89% | 5.94% | 2.77%
3 | COc1cc(Cc2cnc(N)nc2N)cc(OCCCS(=O)(=O)O)c1OC | 4.25% | 2.33% | 3.36%
4 | O=C(Nc1cccc(-c2csc(-c3nc4ccccc4[nH]3)c2)c1)c1ccoc1 | 3.4% | 3.05% | 1.11%
5 | N=C(N)NN=Cc1c2ccccc2c(Cl)c2ccc(Cl)cc12 | 107% | 106% | 104%
6 | CCc1ccc(CN2CCC(CNC(=O)c3cc(-c4cccc(Cl)c4)cs3)C2)cc1 (stereo unspecified) | -0.66% | -0.84% | -4.94%
7 | C=C(C)C1CC=C(CN2CCCC(n3ccc4cc(NC(=O)c5ccco5)ccc43)CC2)CC1 (stereo unspecified) | -1.77% | 3.75% | -2.38%
8 | CCC[C@@H]([C@@H](CC(C)C)C(=O)N[C@@H](CCCCNC(=O)OCc1ccccc1)C(=O)Nc1ncccn1)N(O)C=O | 19.1% | 21.5% | 17.1%
9 | Cc1cccc(NC(c2cccs2)c2c(NC(=O)c3ccccc3)sc(C)c2C)n1 (stereo unspecified) | 6.21% | 3.93% | 2.13%
10 | CC(C)Cn1cc(C2CCN(CCN3CCC(CNC(=O)c4ccc(NC(=O)c5ccc(Cl)cc5)cc4)CC3)CC2)c2ccccc21 | 7.85% | 7.36% | 4.99%
11 | Cc1ccc(Nc2nc(C)cc(Nc3cccc(C#N)c3)n2)cc1 | 42.3% | 65.8% | 16.3%
12 | COc1cccc(Nc2nc(C)cc(NCc3ccc(-n4ccnc4)cc3)n2)c1 | 4.08% | 13.7% | 8.06%
